Compounds without any hit were thinned out: in the full panel of roughly 79,000, 15% have a hit. A number with no mark means an inactive call. The source made the active and inactive calls. No stated cut-off is given here; in the data, active means growth inhibition above about 70%; inactive means the rest.
Experiments:
[1] = NCI Yeast Anticancer Drug Screen. Data for the rad50 strain (AID 155);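 further: 0% = growth of vehicle-only cultures of the same strain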; conditions: S. cerevisiae rad50 strain growth inhibition; at 50.0 µM; stronger effect = higher value
Outline: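 Growth of the mutant yeast was measured after compound exposure and referenced to vehicle-treated cultures.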

[2] = NCI Yeast Anticancer Drug Screen. Data for the mec2-1 strain (AID 157); conditions: S. cerevisiae mec2-1 strain, at 50.0 µM, stronger effect = higher value
Outline: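 Cells of the genetically defined mec2-1 yeast strain are incubated with test compound. Inhibition of growth is calculated against vehicle-treated controls.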

[3] = NCI Yeast Anticancer Drug Screen. Data for the sgs1 mgt1 strain (AID 161);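 further: 0% = growth of cultures given vehicle only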; conditions: S. cerevisiae sgs1 mgt1 strain, at 50.0 µM, stronger effect = higher value
Outline: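 Read-out: growth inhibition vs vehicle controls. Cells: mutant yeast strain deficient in DNA damage repair.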

[4] = NCI Yeast Anticancer Drug Screen. Data for the cln2 rad14 strain (AID 165);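 further: 0% = growth equal to vehicle treated cultures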; conditions: S. cerevisiae cln2 rad14 strain, at 50.0 µM, stronger effect = higher value
Outline: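 The screen exposed genetically defined yeast (cln2 rad14) to test compounds and scored growth inhibition relative to vehicle-treated controls.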

[5] = NCI Yeast Anticancer Drug Screen. Data for the bub3 strain (AID 167); conditions: S. cerevisiae bub3 mutant strain, at 50.0 µM, stronger effect = higher value
Outline: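 Whole-cell yeast assay. The mutant strain was incubated with compounds, and growth inhibition was determined by comparison with vehicle-treated cells.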

[6] = NCI Yeast Anticancer Drug Screen. Data for the mlh1 rad18 strain (AID 175); conditions: S. cerevisiae mlh1 rad18 strain growth inhibition; at 50.0 µM; stronger effect = higher value
Outline: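 Compound-treated yeast growth, normalised to vehicle controls. Strain bears defined DNA repair mutations.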

Structure (SMILES) | growth inhibition [1] | growth inhibition [2] | growth inhibition [3] | growth inhibition [4] | growth inhibition [5] | growth inhibition [6] [%]
OCCCOCc1ccccc1 | 39.8% | 27.4% | 30.9% | 30.3% | 17.5% | 12.2
CCC(c1ccc(C(C)=O)c(O)c1)C(CC)c1ccc(C(C)=O)c(O)c1 (stereo unspecified) | 9.65% | 9.75% | 22.6% | 8.7% | 2.8% | 30.4
O=C1CC(Cc2n[nH]c3c2CCC3)CC(=O)N1 | -8.25% | 2.65% | -10.2% | -16.4% | -10% | -13.2
O=C1NC(=O)C2CCC12 (stereo unspecified) | 1.95% | -4.2% | 1.45% | -20.7% | 8.95% | 18.2
CC(=O)Nc1ncc(CCC2OCCO2)c(=O)[nH]1 | -0.55% | -25.1% | 19.6% | -0.25% | 7.65% | 6.85
[Cl][Pt+2][Cl].[NH-]CC1([NH-])CCCCC1 | -10.2% | 14.1% | -19.6% | -2.8% | -5.6% | -31.9
Cc1cccc(NC(=O)c2cccc([N+](=O)[O-])c2C(=O)O)c1C | 4.8% | 11.9% | 3.75% | -7.15% | 25.6% | 10.8
CC(=O)OCCSc1ccc(Cl)cc1 | -2.4% | 9.8% | 6.6% | -33.2% | -23.3% | -7.65
CSCCCC(N)=O | 1.85% | -11.3% | -1.5% | 0.7% | -10.2% | 3.9
CCCN=C(NC(=O)c1ccc(Cl)cc1)SC | -16.3% | -41.5% | -6.05% | -6.7% | 8.05% | -46.4
COC(=O)C1(C2(C(=O)OC)NC(C)=C(c3ccccc3)C(=O)O2)NC(C)=C(c2ccccc2)C(=O)O1 (stereo unspecified) | 15.2% | -7.3% | -6.95% | 8.3% | -5.15% | 15
c1ccc(OB(Oc2ccccc2)Oc2ccccc2)cc1 | 12.2% | 6.65% | -7.25% | -39% | 4.2% | -6.7
CCCCCC(=O)OCCN(C)C | -7.15% | -24.2% | -4.45% | 21.1% | -13.5% | 24.9
COc1cc2c3c4c1OCc1c5c(cc(c1-4)CC3[N+](C)(C)CC2)OCO5 (stereo unspecified) | 4.35% | 6.3% | 8.7% | 21.1% | 11.1% | -52.1
CC(=O)N1C(=O)C(C)(C2=CC(=O)c3ccccc3C2=O)c2ccc(Br)cc21 (stereo unspecified) | 76.8% (active) | 77% (active) | 73.7% (active) | 71.8% (active) | 87% (active) | 67.2
COc1ccc(/C=[N+](\[O-])[C@H](COCc2ccccc2)c2ccccc2)cc1 | 18.4% | -18.3% | 0.05% | -1.6% | 6.6% | 4.3
c1ccc(C2OCCO2)c(OCCOc2cc(OCCOc3ccccc3C3OCCO3)c(OCCOc3ccccc3C3OCCO3)cc2OCCOc2ccccc2C2OCCO2)c1 | -7.6% | -18.9% | -9.9% | 0.3% | -4.3% | 12.3
CC(OCc1ccccc1)C(NC(=O)C1CSSCC(NC(=O)C(Cc2ccccc2)NC(=O)OCc2ccccc2)C(=O)NC(Cc2ccccc2)C(=O)NC(Cc2cn(C=O)c3ccccc23)C(=O)NC(CCCCNC(=O)OCc2ccccc2)C(=O)NC(C(C)OCc2ccccc2)C(=O)N1)C(N)=O (stereo unspecified) | -10.7% | 0.7% | -4.75% | 21.1% | 23.8% | -3
OC(CNc1ccccn1)c1ccccc1 (stereo unspecified) | -3.9% | -44.6% | -35.6% | 29.2% | -33.8% | 16.2
O=C(c1ccccc1)c1ccccc1 | 23.9% | 2.35% | -13.2% | -16.8% | 14.3% | 14.1
CC(C)[C@@]12O[C@@H]1CC13OC1[C@@H](O)CC[C@@]32O (stereo partly specified) | -16.6% | -1.05% | -2.8% | -27.9% | -6.25% | -20.8

Structure (SMILES) | growth inhibition [1] | growth inhibition [2] | growth inhibition [3] | growth inhibition [4] | growth inhibition [5] | growth inhibition [6] [%]
CC(=O)Nc1cccc(O)c1 | 18.4% | 5.3% | 25.1% | -13.8% | -8.7% | 22.6
CN1CCCC2[C@@H]3CCC4=C(O)C(=O)CC[C@]4(C)C3CC[C@@]21C (stereo partly specified) | 9.05% | -6.05% | -4% | 22.1% | 0.85% | 18.4
O=Nc1c(O)[nH]c2c(Cl)cccc12 | 0.1% | -10.2% | -15.2% | -20.4% | -18.2% | -5.25
OC(c1ccccc1)(c1ccccc1)c1nc2ccccc2[nH]1 | 2.7% | -1.75% | 14.2% | -19.8% | -0.1% | -0.9
O=c1[nH][nH]c(=O)c2c1nc(SCc1ccc(Br)cc1)n2Cc1ccccc1 | 16.9% | 0.3% | -7.95% | 1.85% | -2.35% | 3.8
CCCCCC(N)C(=O)O (stereo unspecified) | 1.7% | 6% | -14.5% | -22.1% | -2.35% | -17.9
CCO/N=C(/N)c1ncn(Cc2ccccc2)c1NCC(OCC)OCC | -26.4% | 1.15% | -4.2% | 22.2% | -1% | -16.9
COC(=O)Cc1ccccn1 | 0.4% | -18.9% | 1.4% | 14.5% | -21.5% | 22.4
CC(CN1c2ccccc2Sc2ccccc21)N(C)CCO (stereo unspecified) | 3% | -24.7% | -4.05% | -1.6% | -4.3% | -0.9
CCOC(=O)C(C)(C)Oc1ccc2c(-c3ccc(Cl)cc3)cc(=O)oc2c1 | 9.05% | -5.1% | -2.5% | 7.65% | -11.9% | 2.55
O=C1NC(Cc2c[nH]c3ccccc23)C(=O)N2CCCC12 (stereo unspecified) | -4.85% | 1% | -7% | -6.5% | -6.3% | 8.85
CC(C)NC(N)=O | 29.8% | 16% | 26.4% | 19.1% | 2.35% | 16.4
ClCCCCOC1CCCCO1 (stereo unspecified) | -4.6% | 5.35% | 4.9% | 2.7% | -12.7% | -29.8
CN1CCN(C(=O)NC(C)(C)C)CC1 | -1.45% | -6.6% | -8.35% | -88.8% | -1.9% | -17.7
Cn1c(=O)c2ncn(Cc3ccccc3)c2n(C)c1=O | 1.8% | 4.4% | 0.85% | 0.75% | -7.75% | 13.2
O=C1c2cccc3cccc(c23)C(=O)N1CCO | 50.6% | 22.2% | 39.9% | 17.9% | 16.2% | 33.2
CCCC(=O)OCCOc1ccccc1 | 18.1% | 2.3% | 11% | 7.2% | 0.8% | 2.5
CC1(C)OC2C(C3N(c4ccccc4)CCN3c3ccccc3)OC(n3ccc(=O)[nH]c3=O)C2O1 (stereo unspecified) | -37.4% | -5.85% | -8.35% | 14.1% | -2.5% | -12.7
O=C1/C(=N\N(C(=O)c2ccccc2)c2ccccc2)c2cccc3cccc1c23 | 11.8% | 49% | 20.4% | 12.2% | 24.9% | 35.9
CCOC(=O)c1nc(N)c2c(CC#N)nn(C)c2n1 | 2.35% | -15.4% | 8.3% | -9.75% | 9.95% | -16.4

Source: PubChem BioAssay (NCI)
